Results published in PubChem BioAssay (NCATS).
The source made the active and inactive calls. No rule for the calls is given here.

Assay: Immunotoxin (HA22) sensitization/mitigation study. Vehicle arm (PBS) (AID 1159510)
Settings: cancer cells viability with PBS vehicle (HA22 study); series mostly up to 46.1 µM
Potency is read from the fitted curve at half-maximal effect.

Compound | Potency
COc1ccc(CC2SC(=O)NC2=O)cc1C(=O)NCc1ccc(C(F)(F)F)cc1 (centres undefined) | inactive
CCN(CCCO)CCCOc1ccc2c(Nc3cc(CC(=O)Nc4cccc(F)c4)[nH]n3)ncnc2c1 | 18.7 µM (active)
O=C(c1cc(Cc2n[nH]c(=O)c3ccccc23)ccc1F)N1CCN(C(=O)C2CC2)CC1 | 14.8 µM (active)
COc1ccc(CCN(C)CCCOc2ccc(S(=O)(=O)c3[nH]c4ccccc4c3C(C)C)cc2)cc1OC | 26.4 µM (active)
CC(O)=C(C#N)C(=O)Nc1ccc(C(F)(F)F)cc1 | 16.6 µM (active)
CNCc1ccc(-c2[nH]c3cc(F)cc4c3c2CCNC4=O)cc1 | 20.9 µM (active)
CCC(=C(c1ccccc1)c1ccc(OCCN(C)C)cc1)c1ccccc1 | 23.5 µM (active)
CCN(CC)CCCCNc1nc2cc(Cl)c(Cl)cc2nc1-c1ccc(-c2cccs2)s1 | 18.7 µM (active)
CS(=O)(=O)c1cccc(CNc2nc(Nc3ccc4c(c3)CCC(=O)N4)ncc2C(F)(F)F)c1 | 4.69 µM (active)
N#Cc1ccc(COC[C@H]2O[C@@H](n3c(NCc4ccc(Cl)c(Cl)c4)nc4c(N)ncnc43)[C@@H](O)[C@@H]2O)cc1 | 23.5 µM (active)
NC(=O)C1CCCc2c1[nH]c1ccc(Cl)cc21 (centres undefined) | inactive
CCn1c(-c2nonc2N)nc2c(C#CC(C)(C)O)ncc(OC[C@H]3CCCNC3)c21 | 10.5 µM (active)
CC[C@@H]1C(=O)N(C)c2cnc(Nc3ccc(C(=O)NC4CCC(N5CCN(CC6CC6)CC5)CC4)cc3OC)nc2N1C(C)C (some centres undefined) | 0.0132 µM (active)
CCOc1cc(C(=O)Nc2ccc(Cl)c(-c3nc4ccccc4[nH]3)c2)cc(OCC)c1OCC | 14.8 µM (active)
CCCn1c(=O)c2[nH]c(C34CC5CC3C[C@@H](C5)C4)nc2n(CCC)c1=O | 16.6 µM (active)
CCCCn1c(=O)n(Cc2ccccc2F)c(=O)c2[nH]c(Cc3ccc(NC(C)=O)cc3)nc21 | inactive
CCc1cncnc1N1CCN(Cc2nc3ccc(C(F)(F)F)cc3[nH]2)CC1 | 7.43 µM (active)
CC(C)OC(=O)C1=CN(C(=O)c2ccc(F)c(F)c2)CC(C)(C)c2c1[nH]c1ccccc21 | 2.96 µM (active)
Cn1c2cc(S(C)=O)sc2c2cnn(Cc3cccc(N)c3)c(=O)c21 (centres undefined) | inactive
CN1CCN(CCOc2cc(OC3CCOCC3)c3c(Nc4c(Cl)ccc5c4OCO5)ncnc3c2)CC1 | 20.9 µM (active)

Compound | Potency
Cc1cccc(-c2nn(C(=S)Nc3ccccc3)cc2-c2ccnc3ccccc23)n1 | 18.7 µM (active)
NC(CO)(CO)CCc1ccc(Sc2cccc(OCc3ccccc3)c2)cc1Cl | 23.5 µM (active)
CNC1CCN(C(Cc2cccc(-c3ccncc3)c2)C(=O)c2sc3c(F)ccc(F)c3c2Cl)CC1 (centres undefined) | 20.9 µM (active)
Cc1cccc(-c2[nH]c(C(C)(C)C)nc2-c2ccc3nccnc3c2)n1 | inactive
CC(=O)NC(C)c1ccc(Oc2ccc(OC(C)C)cc2)cc1 (centres undefined) | 16.6 µM (active)
Clc1ccc2ncc(-c3cccc(NC4CNC4)n3)n2c1 | 20.9 µM (active)
O=C(O)c1ccc(-c2c[nH]c3ccc(-c4ccccc4)cc23)cc1C1CCCC1 | inactive
CC[C@@H]1C(=O)N(C)c2cnc(Nc3ccc(C(=O)NC4CCN(C)CC4)cc3OC)nc2N1C1CCCC1 | 0.0066 µM (active)
C/C(=C\C(=O)Nc1ccccc1C(=O)O)c1ccc2ccccc2c1 | 16.6 µM (active)
CCOC(CN1C(=O)[C@](CC(=O)Nc2ccc(C)cc2)(NC(=O)Nc2ccc(C)cc2)c2ccccc21)OCC | 23.5 µM (active)
O=C(Nc1ccccc1-c1cn2c(CN3CCNCC3)csc2n1)c1cnc2ccccc2n1 | 26.4 µM (active)
CC(C)(C)c1cc(C(C)(C)C)c(NC(=O)c2c[nH]c3ccccc3c2=O)cc1O | 16.6 µM (active)
Cc1nn(Cc2ccccc2Cl)c(C)c1CN(C)CC(O)COc1ccc(Cl)cc1 (centres undefined) | 26.4 µM (active)
CN(C)c1ccc(Nc2nc(N)n(C(=O)c3c(F)cccc3F)n2)cc1 | 20.9 µM (active)
COc1cc2c(Oc3ccc4[nH]c(C)cc4c3F)ncnc2cc1OCCCN1CCCC1 | 13.2 µM (active)
CC(C)c1onc(-c2c(Cl)cccc2Cl)c1COc1ccc(/C=C/c2cccc(C(=O)O)c2)c(Cl)c1 | 3.32 µM (active)
CCCS(=O)(=O)Nc1ccc(F)c(C(=O)c2c[nH]c3ncc(-c4ccc(Cl)cc4)cc23)c1F | 23.5 µM (active)
CCCCOCCOc1nc(-c2ccc(C(=O)O)c(F)c2)sc1C | 0.0017 µM [activator] (active)
CN(C)CCCNC(=O)c1ccc(-c2cc(O)c3ncccc3c2)cc1 | 16.6 µM (active)
